Assay results from PubChem BioAssay AID504467 (National Center for Advancing Translational Sciences (NCATS), 2011).
Hit rate of the full screen: of about 330,000 compounds, about 7,700 (2.3%) were called active. Roughly 26% stayed inconclusive and do not appear here. What follows is part of a selection rich in actives, with near analogues and random picks from the rest. A number with no mark means an inactive call. The call rests on the fitted dose curve; in most records, active means well fitted inhibition curve with a large enough effect; inconclusive means small, poorly fitted or top-dose-only effect, or effect the other way; inactive means flat fitted curve, though single readings scatter.

Assay: qHTS screen for small molecules that inhibit ELG1-dependent DNA repair in human embryonic kidney (HEK293T) cells expressing luciferase-tagged ELG1; further: nearly all actives have a fitted effect of over 55% in size
Settings: HEK293T ELG1-luciferase reporter, luminescence, 16 h, DNA damage induced by 5-fluorouridine; series mostly up to 46.1 µM; activity change, negative = inhibition: at the top concentration
How it was run: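 DMSO vehicle served as the neutral condition. Each well held 2,000 cells given 5-fluorouridine plus compound; after 16 hr at 37 °C/5% CO2, ONE-Glo was added and luciferase measured 30 min later.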
On the % scale 0 is the no-effect control and ±100 the full control effect; potency means the concentration at half of the fitted maximal effect.

Going from `CC(C)=CCCC(C)CN1CCC(n2nccc2NC(=O)c2ccccc2)CC1` (stereo not drawn) to `CCOc1ccc(NC(=O)C2CCN(C(=O)N3CCOc4ccccc43)CC2)cc1`, the “activity change, negative = inhibition” value falls from -2.86% to -3.39%.

Compared with `Cc1cccc2cc(CN(C(=O)c3cccs3)c3ccccc3)c(=O)[nH]c12`, `Cc1cc(C)c2[nH]c(=O)c(CN(Cc3ccccc3)C(=S)NCCCN(C)C)cc2c1` is higher in “activity change, negative = inhibition” value: -1.66% for the first, 13.4% for the second.

Compared with `C=CC[C@@H](CC(=O)N[C@@H](CO)Cc1ccccc1)C(=O)N[C@H](COC(=O)[C@H](CC=C)CC(=O)OC(C)(C)C)Cc1ccccc1`, `O=C(NCCc1ccco1)C(=O)NCCC1CCCCN1S(=O)(=O)c1ccccc1` (stereo not drawn) is lower in “activity change, negative = inhibition” value: 18.7% for the first, -2.12% for the second.

Compared with `COCCCNc1nc2c(-c3cccc(C(F)(F)F)c3)nnn2c2ccccc12`, `O=C(Nc1ccc(C(F)(F)F)cc1)c1cccc(-n2cnnn2)c1` is lower in “activity change, negative = inhibition” value: 10.1% for the first, -22.7% for the second.

Going from `COC(=O)C(C)Sc1ccc2nnc(-c3cccc(F)c3)n2n1` (stereo not drawn) to `CCOC(=O)CNC(=O)CSc1ccc2nnc(-c3cccnc3)n2n1`, the “activity change, negative = inhibition” value rises from 3.9% to 18.4%.

Compared with `O=S(=O)(c1ccc(SCc2ccc(Br)cc2)nc1)N1CCOCC1`, `COc1ccc(S(=O)(=O)N2CCOCC2)cc1C(=O)NC1CCCCC1` is higher in “activity change, negative = inhibition” value: 2.85% for the first, 11.1% for the second.

Going from `CC(=O)Oc1ccc2c(=O)oc(-c3ccc([N+](=O)[O-])cc3)nc2c1` to `COc1cccc2cc(C(=O)NCc3ccc(C)cc3)c(=N)oc12`, the “activity change, negative = inhibition” value rises from -0.71% to 12.2%.

First: Cc1ccc(NC(=O)C/C(N)=N/O)cc1Cl
Second: O=C(CC(=O)Nc1ccc(Cl)c(Cl)c1)N/N=C/c1ccc(O)cc1
The “activity change, negative = inhibition” value of the first is higher: 0.53% for the first, -5.06% for the second.

First: CCOc1ccc(NC(=O)CN(C)C(=O)c2cccc(S(=O)(=O)N3CCCC3)c2)cc1OCC
Second: COc1ccc(S(=O)(=O)N2CCCCC2)cc1NC(=O)COc1ccccc1
The “activity change, negative = inhibition” value of the first is higher: 4.54% for the first, -17.4% for the second.

First: CCCn1c(SCC(=O)N2CCc3ccccc32)nnc1-c1ccncc1
Second: O=C(CSc1nc2[nH]ncc2c(=O)n1-c1ccccc1)N1CCCc2ccccc21
The “activity change, negative = inhibition” value of the first is lower: -8.3% for the first, 1.87% for the second.

Going from `CCC(=O)N1CCCc2ccccc21` to `CCNC(=O)NC(=O)C(C)OC(=O)C1CCN(S(=O)(=O)c2ccccc2F)CC1` (stereo not drawn), the “activity change, negative = inhibition” value rises from 14.5% to 16%.

First: O=C1NC(Cc2ccc(O)cc2)c2nc3ccc(Cl)cc3c(=O)n2-c2ccccc21 (stereo not drawn)
Second: N#C/C(=C(/O)COc1cccc2ccccc12)c1nc2ccccc2[nH]1
The “activity change, negative = inhibition” value of the first is lower: -0.185% for the first, 10.5% for the second.

First: CC(C)CNC(=O)C1CCCN(S(=O)(=O)c2ccc(-n3cnnn3)cc2)C1 (stereo not drawn)
Second: O=C(Nc1ccc(F)cc1)C1CCCN(S(=O)(=O)c2ccc(-n3cnnn3)cc2)C1 (stereo not drawn)
The “activity change, negative = inhibition” value of the first is lower: -8.75% for the first, -0.956% for the second.

Compared with `c1ccc2c(CSCc3nc4ccccc4[nH]3)cccc2c1`, `Cn1c(CC(=O)NNC(=O)c2ccccc2F)nc2ccccc21` is lower in “activity change, negative = inhibition” value: 2.77% for the first, -2.35% for the second.

First: Cc1noc(C)c1S(=O)(=O)N(C)C[C@H]1Oc2ccc(NC(=O)C3CCCCC3)cc2C(=O)N([C@H](C)CO)C[C@@H]1C
Second: COc1ccc(C(=O)C2CCCN(S(=O)(=O)c3cccc(C)c3)C2)c(C)c1 (stereo not drawn)
The “activity change, negative = inhibition” value of the first is lower: -22.7% for the first, -11.6% for the second.

Going from `CC(=O)Nc1ccc(NS(=O)(=O)c2ccc3c(c2)NC(=O)CC(=O)N3)cc1` to `COc1ccc(S(=O)(=O)Nc2ccc(S(=O)(=O)N3CCCCC3)cc2)cc1OC`, the “activity change, negative = inhibition” value falls from 2.13% to 0.651%.

Going from `COc1ccc(NC(=O)Cn2ncn3c(cc4ccccc43)c2=O)c(OC)c1OC` to `O=C(CN1C(=O)NC2(CCOc3ccccc32)C1=O)Nc1cccc([N+](=O)[O-])c1` (stereo not drawn), the “activity change, negative = inhibition” value rises from -9.46% to -1.59%.

Compared with `COc1ccc(NC(=O)N2CCCC(c3nc(-c4ccc(F)cc4)no3)C2)cc1` (stereo not drawn), `COc1ccc(CC(=O)Nc2cc(S(=O)(=O)N3CCCCC3)ccc2N2CCN(C)CC2)cc1` is higher in “activity change, negative = inhibition” value: -4.71% for the first, -4.62% for the second.

In the case of `COc1ccc(S(=O)(=O)N2CCCCC2)cc1Br`, the “activity change, negative = inhibition” value is reported as 13.4%.

For `Cc1cccc2cc(CN(Cc3cccs3)C(=S)NCc3ccco3)c(=O)[nH]c12`, the Potency was 20.6 µM (active).
For `COCCNc1cc(-c2ccccc2)nc2cc(-c3cccc(F)c3)nn12`, the Potency was 18.3 µM (active).
With `O=C(CC(O)(C(F)(F)F)C(F)(F)F)Nc1ccc(Cl)c(Cl)c1` the Potency was 4.11 µM (active).
With `Cn1c(SCC(=O)N2CCCc3ccccc32)nc2ccccc2c1=O` the Potency was 16.4 µM (active).
With `O=C(CSc1ccc2nnc(-c3ccccc3)n2n1)N1CCCc2ccccc21` the Potency was 25.9 µM (active).
For `COC(=O)c1ccc(CN2CCCC(C(=O)Nc3cccc(-n4cnnn4)c3)C2)cc1` (stereo not drawn), the Potency was 16.4 µM (active).
In the case of `N#C/C(=C(/O)Cc1cccc2ccccc12)c1nc2ccccc2s1`, the Potency is reported as 20.6 µM (active).
For `COc1cc(-c2noc(C3CCCN(S(=O)(=O)c4cccc(Cl)c4)C3)n2)cc(OC)c1OC` (stereo not drawn), the Potency was 20.6 µM (active).
With `CCNC(=O)NC(=O)C(C)OC(=O)c1cc(S(=O)(=O)N2CCCCCC2)ccc1OC` (stereo not drawn) the Potency was 23.1 µM (active).
With `COc1ccc(S(=O)(=O)N2CCCCCC2)cc1NC(=O)Cc1ccc(OC)c(OC)c1` the Potency was 18.3 µM (active).
With `COc1ccc(-c2ccc(Nc3ccc(S(=O)(=O)N4CCCC4)cc3)nn2)cc1OC` the Potency was 23.1 µM (active).
